# Source: paper PMC7862700, “An all-to-all approach to the identification of sequence-specific readers for epigenetic DNA modifications on cytosine”
# Legend:
# Assay in all cases: DAPPL (digital affinity profiling via proximity ligation, sequencing); 10 mM Tris-HCl pH 7.5, 50 mM NaCl, 1 mM DTT, 4% glycerol, room temperature, 30 min; GST-TFs on glutathione beads, 16-mer random dsDNA library, 0.1% formaldehyde crosslink after washing; high values mean tight binding
# FEV = molecular target: T1, FEV (Homo sapiens, UniProt Q99581 1-238); conditions: protein: recombinant; tags: N-terminal GST; dsDNA, one strand shown
# T1 sequence: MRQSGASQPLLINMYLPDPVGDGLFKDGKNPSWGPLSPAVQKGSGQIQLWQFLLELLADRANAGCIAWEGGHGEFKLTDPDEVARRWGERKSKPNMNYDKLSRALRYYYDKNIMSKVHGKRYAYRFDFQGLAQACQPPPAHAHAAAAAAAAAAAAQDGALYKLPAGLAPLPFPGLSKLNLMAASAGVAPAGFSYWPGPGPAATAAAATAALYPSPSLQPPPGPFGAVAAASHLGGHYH
# Procedure, shortened: (§1)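 Human transcription factors were made in yeast as GST fusions, captured on glutathione beads and barcoded with DNA. With a tag-only sample included, the pool was incubated with 200 nmole of a random double-stranded 16-mer DNA library in Tris/NaCl/DTT/glycerol buffer at room temperature for 30 min, then crosslinked with 0.1% formaldehyde after washing, ligated by proximity, amplified and sequenced. For binding signal, each hexamer's read frequency for a factor is divided by its frequency for the tag-only sample.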
# ETV5 = ETV5 (Homo sapiens, UniProt P41161 1-510); conditions: protein: recombinant; tags: N-terminal GST; dsDNA, one strand shown
# ETV5, sequence (P41161 whole entry): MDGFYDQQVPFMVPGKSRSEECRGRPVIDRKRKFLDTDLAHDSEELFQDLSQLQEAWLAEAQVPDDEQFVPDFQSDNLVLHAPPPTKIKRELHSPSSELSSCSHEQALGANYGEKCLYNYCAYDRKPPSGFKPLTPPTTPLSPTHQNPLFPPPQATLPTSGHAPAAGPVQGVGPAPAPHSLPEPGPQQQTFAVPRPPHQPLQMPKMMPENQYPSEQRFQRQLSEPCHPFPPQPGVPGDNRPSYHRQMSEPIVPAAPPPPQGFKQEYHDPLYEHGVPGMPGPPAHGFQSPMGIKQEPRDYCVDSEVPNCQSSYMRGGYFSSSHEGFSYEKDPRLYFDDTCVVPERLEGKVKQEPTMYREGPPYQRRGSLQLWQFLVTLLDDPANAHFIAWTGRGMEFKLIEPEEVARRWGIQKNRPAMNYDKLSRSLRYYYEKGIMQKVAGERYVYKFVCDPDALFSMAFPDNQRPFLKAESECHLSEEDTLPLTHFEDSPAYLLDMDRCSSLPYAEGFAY
# Procedure, shortened: as §1
# HSF1 = HSF1 (Homo sapiens, UniProt Q00613 1-529); conditions: protein: recombinant; tags: N-terminal GST; chain copies: 3; dsDNA, one strand shown
# HSF1, sequence (Q00613 whole entry): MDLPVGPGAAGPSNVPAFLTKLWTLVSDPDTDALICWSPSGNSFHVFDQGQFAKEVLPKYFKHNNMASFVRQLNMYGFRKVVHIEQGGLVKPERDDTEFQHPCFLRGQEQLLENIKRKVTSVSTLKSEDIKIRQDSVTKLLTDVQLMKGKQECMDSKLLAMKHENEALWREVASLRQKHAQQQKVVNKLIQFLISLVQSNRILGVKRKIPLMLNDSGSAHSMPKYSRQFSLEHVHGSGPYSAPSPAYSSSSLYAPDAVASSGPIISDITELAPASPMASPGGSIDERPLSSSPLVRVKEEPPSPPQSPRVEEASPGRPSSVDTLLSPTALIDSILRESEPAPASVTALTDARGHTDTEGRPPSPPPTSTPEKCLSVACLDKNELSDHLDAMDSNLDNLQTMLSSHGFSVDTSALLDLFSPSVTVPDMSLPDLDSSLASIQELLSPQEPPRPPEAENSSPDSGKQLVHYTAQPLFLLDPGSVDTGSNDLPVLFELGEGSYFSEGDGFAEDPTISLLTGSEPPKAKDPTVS
# Procedure, shortened: as §1
# SPIC = molecular target: T2, SPIC (Homo sapiens, UniProt Q8N5J4 1-248); conditions: protein: recombinant; tags: N-terminal GST; dsDNA, one strand shown
# T2 sequence: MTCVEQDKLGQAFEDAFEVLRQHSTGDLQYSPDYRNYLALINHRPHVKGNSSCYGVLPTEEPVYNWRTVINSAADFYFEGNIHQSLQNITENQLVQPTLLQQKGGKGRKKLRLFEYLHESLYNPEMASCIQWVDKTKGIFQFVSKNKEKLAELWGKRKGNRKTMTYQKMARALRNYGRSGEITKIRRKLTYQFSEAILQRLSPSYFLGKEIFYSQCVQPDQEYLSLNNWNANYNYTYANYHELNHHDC
# Procedure, shortened: as §1
# ELF4 = ELF4 (Homo sapiens, UniProt Q99607 1-663); conditions: protein: recombinant; tags: N-terminal GST; dsDNA, one strand shown
# ELF4, sequence (Q99607 whole entry): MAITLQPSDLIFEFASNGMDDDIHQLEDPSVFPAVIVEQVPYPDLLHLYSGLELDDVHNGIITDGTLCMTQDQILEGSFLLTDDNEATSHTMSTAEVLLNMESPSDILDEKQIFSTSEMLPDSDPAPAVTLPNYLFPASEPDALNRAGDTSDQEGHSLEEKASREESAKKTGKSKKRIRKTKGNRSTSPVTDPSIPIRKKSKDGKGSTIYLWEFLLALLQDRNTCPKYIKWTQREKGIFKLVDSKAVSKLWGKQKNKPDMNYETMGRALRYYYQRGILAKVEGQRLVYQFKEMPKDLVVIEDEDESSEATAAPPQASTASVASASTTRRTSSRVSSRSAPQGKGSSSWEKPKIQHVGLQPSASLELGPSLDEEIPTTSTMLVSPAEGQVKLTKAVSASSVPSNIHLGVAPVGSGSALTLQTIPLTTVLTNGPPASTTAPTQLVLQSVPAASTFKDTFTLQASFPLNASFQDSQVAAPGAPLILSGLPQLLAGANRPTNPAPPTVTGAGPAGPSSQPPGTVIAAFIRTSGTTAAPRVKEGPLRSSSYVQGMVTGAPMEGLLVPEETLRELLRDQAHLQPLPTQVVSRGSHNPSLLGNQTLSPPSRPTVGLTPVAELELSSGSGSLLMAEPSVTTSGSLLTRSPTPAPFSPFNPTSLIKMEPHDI
# Procedure, shortened: as §1
# ELK4 = molecular target: T3, ELK4 (Homo sapiens, UniProt P28324-2 1-405); conditions: protein: recombinant; tags: N-terminal GST; dsDNA, one strand shown
# T3 sequence: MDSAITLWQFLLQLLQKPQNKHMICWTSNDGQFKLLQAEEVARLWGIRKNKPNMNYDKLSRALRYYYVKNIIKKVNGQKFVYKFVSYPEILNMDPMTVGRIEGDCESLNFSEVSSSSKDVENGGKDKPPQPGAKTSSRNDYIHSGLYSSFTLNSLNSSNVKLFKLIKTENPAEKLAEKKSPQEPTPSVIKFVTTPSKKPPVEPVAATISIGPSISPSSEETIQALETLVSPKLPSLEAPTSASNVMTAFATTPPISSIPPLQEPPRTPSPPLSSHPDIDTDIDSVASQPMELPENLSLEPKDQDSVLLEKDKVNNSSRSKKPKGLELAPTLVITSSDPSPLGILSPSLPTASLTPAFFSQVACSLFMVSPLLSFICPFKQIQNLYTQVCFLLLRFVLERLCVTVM
# Procedure, shortened: as §1
# ETV2 = molecular target: T4, ETV2 (Homo sapiens, UniProt O00321 1-342); conditions: protein: recombinant; tags: N-terminal GST; dsDNA, one strand shown
# T4 sequence: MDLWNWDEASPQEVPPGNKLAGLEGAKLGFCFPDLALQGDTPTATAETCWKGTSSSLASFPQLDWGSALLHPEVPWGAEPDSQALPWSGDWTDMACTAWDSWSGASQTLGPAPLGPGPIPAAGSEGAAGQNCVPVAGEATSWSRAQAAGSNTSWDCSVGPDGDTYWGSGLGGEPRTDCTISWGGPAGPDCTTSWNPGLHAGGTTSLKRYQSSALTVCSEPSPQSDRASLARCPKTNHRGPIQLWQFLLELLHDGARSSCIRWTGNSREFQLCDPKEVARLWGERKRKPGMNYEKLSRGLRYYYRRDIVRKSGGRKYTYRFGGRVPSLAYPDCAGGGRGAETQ
# Procedure, shortened: as §1
# ELF3 = molecular target: T5, ELF3 (Homo sapiens, UniProt P78545 1-371); conditions: protein: recombinant; tags: N-terminal GST; dsDNA, one strand shown
# T5 sequence: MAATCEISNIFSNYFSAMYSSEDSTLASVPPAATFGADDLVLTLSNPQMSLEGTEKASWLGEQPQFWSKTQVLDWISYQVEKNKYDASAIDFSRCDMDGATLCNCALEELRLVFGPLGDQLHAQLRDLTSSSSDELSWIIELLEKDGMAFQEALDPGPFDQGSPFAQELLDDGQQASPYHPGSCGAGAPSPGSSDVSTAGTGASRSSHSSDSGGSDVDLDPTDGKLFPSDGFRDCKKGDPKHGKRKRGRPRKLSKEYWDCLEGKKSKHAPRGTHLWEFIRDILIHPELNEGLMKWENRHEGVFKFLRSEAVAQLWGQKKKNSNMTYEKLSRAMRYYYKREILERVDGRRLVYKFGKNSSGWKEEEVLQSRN
# Procedure, shortened: as §1
# CRX = CRX (Homo sapiens, UniProt O43186 1-299); conditions: protein: recombinant; tags: N-terminal GST; dsDNA, one strand shown
# CRX, sequence (O43186 whole entry): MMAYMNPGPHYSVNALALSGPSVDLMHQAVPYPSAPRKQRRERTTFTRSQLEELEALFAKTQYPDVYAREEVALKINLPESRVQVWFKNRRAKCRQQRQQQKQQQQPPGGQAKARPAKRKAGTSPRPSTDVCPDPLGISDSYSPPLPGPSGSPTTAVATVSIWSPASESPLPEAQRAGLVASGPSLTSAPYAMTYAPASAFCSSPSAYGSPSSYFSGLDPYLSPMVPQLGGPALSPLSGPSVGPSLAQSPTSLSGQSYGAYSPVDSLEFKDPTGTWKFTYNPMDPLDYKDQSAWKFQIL
# Procedure, shortened: as §1
# ETV1 = ETV1 (Homo sapiens, UniProt P50549 1-477); conditions: protein: recombinant; tags: N-terminal GST; dsDNA, one strand shown
# ETV1, sequence (P50549 whole entry): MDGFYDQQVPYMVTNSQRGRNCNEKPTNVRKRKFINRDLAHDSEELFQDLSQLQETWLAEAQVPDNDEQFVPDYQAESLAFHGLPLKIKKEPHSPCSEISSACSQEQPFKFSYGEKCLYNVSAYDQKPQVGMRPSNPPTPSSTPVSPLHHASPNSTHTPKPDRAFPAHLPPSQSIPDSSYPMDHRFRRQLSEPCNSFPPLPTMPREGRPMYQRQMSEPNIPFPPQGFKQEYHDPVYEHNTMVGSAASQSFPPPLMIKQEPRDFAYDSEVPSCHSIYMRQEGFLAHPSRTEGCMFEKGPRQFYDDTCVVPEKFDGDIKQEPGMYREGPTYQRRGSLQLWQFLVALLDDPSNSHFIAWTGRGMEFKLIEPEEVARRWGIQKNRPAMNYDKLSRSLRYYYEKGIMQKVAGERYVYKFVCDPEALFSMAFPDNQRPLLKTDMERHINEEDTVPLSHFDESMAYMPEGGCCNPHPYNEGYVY
# Procedure, shortened: as §1
# ERF = molecular target: T6, ERF (Homo sapiens, UniProt P50548 1-548); conditions: protein: recombinant; tags: N-terminal GST; dsDNA, one strand shown
# T6 sequence: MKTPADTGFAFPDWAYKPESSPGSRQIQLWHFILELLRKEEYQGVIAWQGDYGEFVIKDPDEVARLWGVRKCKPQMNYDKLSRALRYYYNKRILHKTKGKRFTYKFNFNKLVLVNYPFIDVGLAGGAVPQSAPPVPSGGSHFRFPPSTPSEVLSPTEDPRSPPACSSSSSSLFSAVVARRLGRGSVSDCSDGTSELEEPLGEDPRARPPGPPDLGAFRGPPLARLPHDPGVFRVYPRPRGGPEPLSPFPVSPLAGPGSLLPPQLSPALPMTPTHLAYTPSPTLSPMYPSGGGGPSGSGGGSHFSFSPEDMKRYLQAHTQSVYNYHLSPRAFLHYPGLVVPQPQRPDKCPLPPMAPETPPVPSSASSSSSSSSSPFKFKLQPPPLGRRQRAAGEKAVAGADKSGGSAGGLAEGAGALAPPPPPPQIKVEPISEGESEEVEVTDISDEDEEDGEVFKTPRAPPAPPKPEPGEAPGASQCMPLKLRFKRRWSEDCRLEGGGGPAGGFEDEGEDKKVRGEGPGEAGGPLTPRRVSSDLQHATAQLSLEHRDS
# Procedure, shortened: as §1
# ETV3L = molecular target: T7, ETV3L (Homo sapiens, UniProt Q6ZN32 1-361); conditions: protein: recombinant; tags: N-terminal GST; dsDNA, one strand shown
# T7 sequence: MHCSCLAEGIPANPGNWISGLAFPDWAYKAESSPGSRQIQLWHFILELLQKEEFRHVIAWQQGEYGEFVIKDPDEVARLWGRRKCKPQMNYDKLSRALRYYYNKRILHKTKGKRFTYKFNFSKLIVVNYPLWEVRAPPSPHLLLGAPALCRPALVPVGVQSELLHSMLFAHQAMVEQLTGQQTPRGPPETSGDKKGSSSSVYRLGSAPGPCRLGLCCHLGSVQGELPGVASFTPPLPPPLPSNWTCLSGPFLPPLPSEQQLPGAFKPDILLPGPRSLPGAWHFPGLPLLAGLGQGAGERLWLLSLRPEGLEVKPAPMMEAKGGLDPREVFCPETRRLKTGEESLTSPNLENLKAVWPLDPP
# Procedure, shortened: as §1
# ETS2 = molecular target: T8, ETS2 (Homo sapiens, UniProt P15036 1-469); conditions: protein: recombinant; tags: N-terminal GST; dsDNA, one strand shown
# T8 sequence: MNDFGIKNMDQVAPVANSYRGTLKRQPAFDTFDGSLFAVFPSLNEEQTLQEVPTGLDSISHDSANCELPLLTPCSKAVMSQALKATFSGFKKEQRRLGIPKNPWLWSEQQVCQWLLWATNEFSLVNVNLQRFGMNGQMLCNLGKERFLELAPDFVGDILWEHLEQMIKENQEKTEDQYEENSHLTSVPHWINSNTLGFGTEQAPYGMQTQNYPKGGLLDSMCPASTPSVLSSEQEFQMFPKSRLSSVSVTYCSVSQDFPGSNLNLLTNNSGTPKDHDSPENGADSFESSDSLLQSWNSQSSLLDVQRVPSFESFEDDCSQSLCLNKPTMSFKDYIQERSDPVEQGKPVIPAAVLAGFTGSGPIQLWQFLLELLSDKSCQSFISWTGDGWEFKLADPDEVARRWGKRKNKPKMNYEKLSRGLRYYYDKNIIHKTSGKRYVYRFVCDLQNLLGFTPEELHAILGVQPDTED
# Procedure, shortened: as §1
# SPDEF = molecular target: T9, SPDEF (Homo sapiens, UniProt O95238 1-335); conditions: protein: recombinant; tags: N-terminal GST; dsDNA, one strand shown
# T9 sequence: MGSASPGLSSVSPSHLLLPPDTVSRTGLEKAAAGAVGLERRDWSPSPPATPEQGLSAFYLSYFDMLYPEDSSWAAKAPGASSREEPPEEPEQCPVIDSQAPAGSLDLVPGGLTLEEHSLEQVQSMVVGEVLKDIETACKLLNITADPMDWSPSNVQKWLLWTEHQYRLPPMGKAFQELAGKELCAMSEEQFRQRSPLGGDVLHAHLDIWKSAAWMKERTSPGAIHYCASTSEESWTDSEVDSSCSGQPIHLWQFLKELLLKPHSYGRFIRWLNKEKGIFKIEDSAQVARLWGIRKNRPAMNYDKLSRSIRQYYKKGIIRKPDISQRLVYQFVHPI
# Procedure, shortened: as §1
# ETV7 = molecular target: T10, ETV7 (Homo sapiens, UniProt Q9Y603 1-341); conditions: protein: recombinant; tags: N-terminal GST; dsDNA, one strand shown
# T10 sequence: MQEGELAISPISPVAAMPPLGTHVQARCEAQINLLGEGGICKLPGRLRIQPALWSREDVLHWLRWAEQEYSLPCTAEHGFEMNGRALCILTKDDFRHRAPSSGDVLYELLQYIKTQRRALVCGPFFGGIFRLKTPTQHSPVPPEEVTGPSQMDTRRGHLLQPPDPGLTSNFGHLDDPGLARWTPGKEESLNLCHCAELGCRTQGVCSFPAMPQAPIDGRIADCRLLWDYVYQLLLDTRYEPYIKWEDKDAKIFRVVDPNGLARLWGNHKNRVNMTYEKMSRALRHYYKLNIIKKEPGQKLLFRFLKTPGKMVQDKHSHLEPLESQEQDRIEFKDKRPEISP
# Procedure, shortened: as §1
# ELF5 = molecular target: T11, ELF5 (Homo sapiens, UniProt Q9UKW6-2 1-255); conditions: protein: recombinant; tags: N-terminal GST; dsDNA, one strand shown
# T11 sequence: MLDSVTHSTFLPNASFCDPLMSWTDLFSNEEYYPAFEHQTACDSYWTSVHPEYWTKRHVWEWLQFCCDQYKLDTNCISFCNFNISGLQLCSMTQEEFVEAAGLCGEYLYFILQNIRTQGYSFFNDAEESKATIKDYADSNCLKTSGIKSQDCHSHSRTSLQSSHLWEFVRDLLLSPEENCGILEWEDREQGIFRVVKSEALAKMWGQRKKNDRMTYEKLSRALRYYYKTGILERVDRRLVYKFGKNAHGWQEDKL
# Procedure, shortened: as §1
# ETV3 = molecular target: T12, ETV3 (Homo sapiens, UniProt P41162-2 1-143); conditions: protein: recombinant; tags: N-terminal GST; dsDNA, one strand shown
# T12 sequence: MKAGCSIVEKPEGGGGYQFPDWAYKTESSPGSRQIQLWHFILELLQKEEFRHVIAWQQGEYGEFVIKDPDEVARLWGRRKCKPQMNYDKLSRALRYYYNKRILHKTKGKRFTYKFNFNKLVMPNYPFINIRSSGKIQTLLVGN
# Procedure, shortened: as §1
# ETV6 = ETV6 (Homo sapiens, UniProt P41212 1-452); conditions: protein: recombinant; tags: N-terminal GST; dsDNA, one strand shown
# ETV6, sequence (P41212 whole entry): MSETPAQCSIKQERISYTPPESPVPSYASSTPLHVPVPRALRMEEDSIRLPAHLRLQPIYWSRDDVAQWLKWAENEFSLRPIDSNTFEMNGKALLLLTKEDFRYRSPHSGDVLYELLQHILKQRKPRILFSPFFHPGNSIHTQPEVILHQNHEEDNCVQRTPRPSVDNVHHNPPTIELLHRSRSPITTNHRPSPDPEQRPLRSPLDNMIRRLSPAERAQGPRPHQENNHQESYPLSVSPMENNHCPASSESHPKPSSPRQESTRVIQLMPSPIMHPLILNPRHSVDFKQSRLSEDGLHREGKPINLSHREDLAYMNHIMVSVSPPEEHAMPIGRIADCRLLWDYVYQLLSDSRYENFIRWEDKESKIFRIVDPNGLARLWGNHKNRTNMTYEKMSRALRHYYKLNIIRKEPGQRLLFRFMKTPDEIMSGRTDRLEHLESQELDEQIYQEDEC
# Procedure, shortened: as §1
sequence,measurement,setting,value
TTAAGG,binding signal,FEV,"1.16 fold enrichment (6-mer frequency, TF over GST control)"
same,binding signal,ETV5,"1.11 fold enrichment (6-mer frequency, TF over GST control)"
same,binding signal,HSF1,"1.67 fold enrichment (6-mer frequency, TF over GST control)"
same,binding signal,SPIC,"1.23 fold enrichment (6-mer frequency, TF over GST control)"
same,binding signal,ELF4,"1.14 fold enrichment (6-mer frequency, TF over GST control)"
same,binding signal,ELK4,"1.25 fold enrichment (6-mer frequency, TF over GST control)"
same,binding signal,ETV2,"1.23 fold enrichment (6-mer frequency, TF over GST control)"
same,binding signal,ELF3,"1.2 fold enrichment (6-mer frequency, TF over GST control)"
same,binding signal,CRX,"2.78 fold enrichment (6-mer frequency, TF over GST control)"
same,binding signal,ETV1,"1.15 fold enrichment (6-mer frequency, TF over GST control)"
same,binding signal,ERF,"1.16 fold enrichment (6-mer frequency, TF over GST control)"
same,binding signal,ETV3L,"1.09 fold enrichment (6-mer frequency, TF over GST control)"
same,binding signal,ETS2,"1.1 fold enrichment (6-mer frequency, TF over GST control)"
same,binding signal,SPDEF,"1.28 fold enrichment (6-mer frequency, TF over GST control)"
same,binding signal,ETV7,"1.12 fold enrichment (6-mer frequency, TF over GST control)"
same,binding signal,ELF5,"1.26 fold enrichment (6-mer frequency, TF over GST control)"
same,binding signal,ETV3,"1.16 fold enrichment (6-mer frequency, TF over GST control)"
same,binding signal,ETV6,"1.06 fold enrichment (6-mer frequency, TF over GST control)"
